This note sets out measurements from PubChem BioAssay (EPA / NIEHS).

SMILES strings stand for the structures. “And” between values parts separate entries of the source, which are not always exact repeats. Equal values may be shown once. Results filed as inconclusive are left out. The source holds several records for some structures; these can differ, active in one and inactive in another. The source made the active and inactive calls. How the source made its calls, unless noted: active means hit-call score of the fitted dose curve at least 0.9, where 1 is the maximum; inactive means score below 0.9.

Read-out in one assay: CD69, CD69 (gene 969)
The assay is described as follows: BSK_LPS_CD69: BioMAP Diversity Plus: LPS Assay for CD69 Biomarker Activity (AID 2284303). Particulars: primary human HUVEC with PBMC. The procedure, abridged:
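CD69 surface levels were read by ELISA after 24 h chemical treatment of an LPS-stimulated HUVEC plus PBMC co-culture; positive-direction fit against DMSO vehicle.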

The nature of assay [1]: IUF_NPC2a_radial_glia_migration_120hr: Leibniz Research Institute for Environmental Medicine (IUF) 120-hour Neural Progenitor Cell Migration Assay for Radial Glia Migration (NPC2a) (AID 2284298). The procedure, abridged: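 Migration distance in um, sphere core edge to migration-area edge, derived by nuclei-density algorithm from Hoechst images after 120 h compound exposure. Primary hNPC spheres differentiated on poly-D-lysine/laminin in N2 medium, 37C; medium half-replaced day 3.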

A short description of assay [2]: IUF_NPC2a_radial_glia_migration_72hr: Leibniz Research Institute for Environmental Medicine (IUF) 72-hour Neural Progenitor Cell Migration Assay for Radial Glia Migration (NPC2a) (AID 2284299). In short, it runs like this:
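Single 0.3 mm neurospheres were plated per well in N2 differentiation medium and exposed from the start of differentiation. After 72 hours, brightfield images were taken and radial glia migration from the sphere core edge was measured manually in four directions, averaged per well.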

A short description of assay [3]: IUF_NPC2b_neuronal_migration_120hr: Leibniz Research Institute for Environmental Medicine (IUF) 120-hour Neural Progenitor Cell Migration Assay for Neuron Migration (NPC2b) (AID 2284300). In short, it runs like this: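 TUBB3-positive neurons are imaged after 120 h of differentiation, and their mean distance from the sphere edge is normalised to radial glia migration. Single 0.3 mm fetal hNPC spheres on poly-D-lysine/laminin received 7 compound concentrations, ≤0.1% DMSO, refreshed at day 3.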

Assay [4] is described as follows: IUF_NPC3_neuronal_differentiation_120hr: Leibniz Research Institute for Environmental Medicine (IUF) 120-hour Neuronal Differentiation Assay (NPC3) (AID 2284301). In short, it runs like this: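 hNPC spheres, PDL/laminin, DMEM/F12 3:1 + 1% N2, 37C, 5% CO2; 7 concentrations + solvent control, 5 d exposure, half-change day 3. Fix 120 h; TUBB3/Hoechst ICC, CNN neuron calling; % neurons vs nuclei, DMSO-normalized.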

A short description of assay [5]: IUF_NPC4_neurite_length_120hr: Leibniz Research Institute for Environmental Medicine (IUF) 120-hour Neuronal Morphology Assay for Neurite Length (NPC4) (AID 2284302). In short, it runs like this:
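hNPC spheres (0.3 mm, fetal brain GW 16-19) on PDL/laminin, DMEM:F12 3:1 + 1% N2, 37C 5% CO2; 7 concs + solvent control, day 0-5, half medium change d3; fix 120 h, TUBB3 ICC, mean neurite length um vs DMSO.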

Assay [6] in a line: IUF_NPC5_oligodendrocyte_differentiation_120hr: Leibniz Research Institute for Environmental Medicine (IUF) 120-hour Oligodendrocyte Differentiation Assay (NPC5) (AID 2284304; active means hit-call score of the fitted dose curve at least 0.9, where 1 is the maximum;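 further: primary human fetal neural progenitor spheres plated to migrate and differentiate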). The procedure, abridged: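 Oligodendrocyte differentiation scored as O4-positive cells, found by CNN image analysis, as percent of Hoechst-stained nuclei in the migration area. Scoring followed 5 days of exposure of plated hNPC neurospheres differentiating in DMEM/F12 N2 medium at 37C, with compound refreshed at day 3.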

The nature of assay [7]: IUF_NPC4_neurite_area_120hr: Leibniz Research Institute for Environmental Medicine (IUF) 120-hour Neuronal Morphology Assay for Neurite Area (NPC4) (AID 2284305; active means hit-call score of the fitted dose curve at least 0.9, where 1 is the maximum). The procedure, abridged: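 hNPC spheres on PDL/laminin, N2 medium, 37C/5% CO2; dosed day 0, half-medium refresh day 3; fixed 120 h; TUBB3/Hoechst ICC, high-content imaging; neurite area = mean pixels per neuron (nuclei excluded); DMSO baseline, max 0.1%.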

Assay [8] can be described thus: IUF_NPC2-5_cytotoxicity_72hr: Cytotoxicity Assessment at 72 hours in the Leibniz Research Institute for Environmental Medicine (IUF) Neural Progenitor Cell Migration and Differentiation Assay for Cytotoxicity (NPC2-5) (AID 2284306; active means hit-call score of the fitted dose curve at least 0.9, where 1 is the maximum;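 further: LDH release into supernatant measured by resorufin fluorescence marking membrane damage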). The procedure, abridged: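 hNPC spheres (0.3 mm), PDL/laminin, DMEM/F12 3:1 + 1% N2; cpd from d0, 7 concs + SC, DMSO max 0.1%; half-medium refresh d3. Readout: supernatant LDH via resorufin fluorescence (RFU), 72 h; gain-of-signal fit.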

Assay [9] in a line: IUF_NPC2-5_cytotoxicity_120hr: Cytotoxicity Assessment at 120 hours in the Leibniz Research Institute for Environmental Medicine (IUF) Neural Progenitor Cell Migration and Differentiation Assay (NPC2-5) (AID 2284307; active means hit-call score of the fitted dose curve at least 0.9, where 1 is the maximum). In short, it runs like this: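 Membrane-integrity loss measured as LDH activity in medium supernatant via resazurin-to-resorufin fluorescence after 120 h exposure. hNPC spheres from GW 16-19 fetal cortex differentiated on poly-D-lysine/laminin, 37C, medium half-refreshed day 3; seven concentrations, DMSO max 0.1%.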

On to `CCCCCCCCCCCC(=O)N(C)CC(=O)O`, for which the outcome with CD69, CD69 (gene 969) was inactive.
Same read-out and setting: in the case of `Nc1nc(N)nc(-c2ccccc2)n1` it was “inactive”; in that of `CC(CCC(=O)O)(c1ccc(O)cc1)c1ccc(O)cc1`, “inactive”.
On the same count and under the same terms, next, `CCCC(C)C(=O)OCC` (stereo not drawn): “inactive”; `O=C(O)C(F)(F)C(F)(F)C(F)(F)C(F)(F)C(=O)O`: “inactive”.
Take `C[N+](C)(C)CCCNS(=O)(=O)C(F)(F)C(F)(F)C(F)(F)C(F)(F)C(F)(F)C(F)(F)C(F)(F)C(F)(F)F`: in the assay with CD69, CD69 (gene 969), the AC50 was 30 µM (active) and the outcome was inactive.
In the case of `CC(C)C(=O)OCCc1ccccc1`, in the assay with CD69, CD69 (gene 969), the outcome was inactive.
As to `Cc1c(C(=O)c2c[nH]n(C)c2=O)ccc(S(C)(=O)=O)c1C1=NOCC1`, the compound was called inactive in assay [1], in assay [2], in assay [3], in assay [4], in assay [5] and in assay [6]. Also, the compound was called inactive in [7], in assay [8] and in assay [9].
On to `c1ccc(Nc2cccc3ccccc23)cc1`, for which the AC50 with CD69, CD69 (gene 969) is 36.5 µM (active) and 20 µM (active).
As to `Oc1ccccc1Cc1ccccc1O`, the result with CD69, CD69 (gene 969) was inactive.
For the compound `CCCCNS(=O)(=O)c1ccccc1`, the compound was classed as inactive in [1], in assay [2], in assay [3], in assay [4], in assay [5] and in assay [6]. Also, the compound was called inactive in [7], in [8] and in assay [9].
